What all share (experiment): NCI-60 one-dose screen, 48 h (100 = growth as untreated, 0 = no growth, -100 = all killed)
What all share (conditions): 10 µM unless noted

Test [1] concerns T-47D breast.
In test [2] the test system is BT-549 breast.
For test [3], the system named is MDA-MB-435 melanoma.
Test [4] has as its system SW-620 colon.
Test [5] deals with MCF7 breast.
The test system of test [6] is HCT-116 colon.
The test system of test [7] is KM12 colon.
In test [8] the test system is HCC-2998 colon.

This is part of a sample that, as a whole, favours compounds with a hit. Of some 83,000 tested, about 20% had one in any assay.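 Step 1: grow cells in 96-well plates. Step 2: add test compound at a single concentration. Step 3: incubate 48 h. Step 4: record percent growth.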 Values without a mark were called inactive. Calls of active or inactive are those of the source. Rule for the calls: active = growth percent below 10; inactive = the rest.

Consider `O=C1OCC2=C1C(c1cccc(Br)c1)c1cc3c(cc1N2CCO)OCCO3` (stereo unspecified), for which the growth in test [1] was 76.9%; in test [2] it was 21.4%; in test [3], -40.4% (active); in test [4] it was 21.3%; in test [5], 18.2%; in test [6], 6.29% (active). Also, the growth in test [7] was -33.9% (active).

Regarding `CCN(CC)CCCC(C)Nc1cnc(C(=O)Nc2cc(C)cc3cccnc23)cn1` (stereo unspecified), the growth in test [1] was 32.6%; in test [2], 93.3%; in test [4], 75.3%; in test [5], 57.3%; in test [6], 18%; in test [8] it was 89.8%. In addition, in test [7], the growth was 97.9%.

Consider `O=C(/C=C/c1ccccc1)n1c(-c2ccccc2)nc2ccccc21`, for which the growth was 97.3% in test [1]; 112% in test [2]; 99.9% in test [3]; 102% in test [4]; 97.5% in test [5]; 109% in test [6]. The growth in test [7] is 104%.

In the case of `SCc1ccc(CS)cc1`, the growth was 101% in test [1]; 92.3% in test [2]; 111% in test [3]; 102% in test [4]; 100% in test [6]; 101% in test [8]. The growth in test [7] was 114%.

As to `CC(=O)Nc1nonc1-c1nc2ccccc2n1Cc1ccc(C(C)(C)C)cc1`, the growth is 72.9% in test [1]; 93.2% in test [2]; 86% in test [3]; 58.9% in test [5]; 66.9% in test [6]; 69.3% in test [7].

Consider `Nc1nc2c(c3ncccc13)C(c1ccccc1)Cc1ncccc1-2` (stereo unspecified), for which the growth in test [1] was 71.1%; in test [2], 72.9%; in test [4] it was 52.9%; in test [5] it was 45.6%; in test [6] it was 63.2%; in test [8], 81.7%. For the same compound, the growth in test [7] is 50.4%.

Turning to `C=C(C)C1CCC2(C(=O)O)CCC3(C)C(CCC4C5(C)CCC(O)C(C)(C)C5CCC43C)C12` (stereo unspecified), the growth in test [1] was -1.03% (active); in test [2], -57.5% (active); in test [3], 48.6%; in test [4], 19.6%; in test [5], 1.31% (active); in test [6] it was -88.5% (active). In addition, the growth in test [7] is -26.6% (active).

As to `Fc1ccc(-c2ccnc3nc(-c4ccncc4)nn23)cc1`, the growth in test [1] is 90.1%; in test [2], 93.8%; in test [3] it was 107%; in test [4] it was 30.3%; in test [5], 86.1%; in test [6], 95.1%. Besides, in test [7], the growth was 99.8%.

Consider `O=C(Nc1ccc2[nH]c3ccccc3c2c1)c1ccccc1Cl`, for which the growth is 43.7% in test [1]; 61.2% in test [2]; 28.2% in test [4]; 21.8% in test [5]; 25.4% in test [6]; 64.3% in test [8]. Also, in test [7], the growth was 24.4%.

Turning to `N=C(N)c1ccc(-c2ccc(-c3cc(Cl)cc(Cl)c3)o2)nc1`, the growth is -66.1% (active) in test [1]; 91.2% in test [2]; -82.7% (active) in test [4]; -67.1% (active) in test [5]; -74% (active) in test [6]; -41.9% (active) in test [8].

With `CN=C1C=C/C(=N/N=c2/ccn(O)cc2C)C=C1C`, the growth in test [1] is 90.1%; in test [2] it was 107%; in test [4] it was 98.5%; in test [5] it was 81%; in test [6], 90.9%; in test [8], 91.7%. Also, the growth in test [7] was 109%.

In the case of `Cc1ccc(CSCc2ccc(C(=O)NC3CC3)o2)cc1`, the growth in test [1] is 48.4%; in test [2], 97.9%; in test [4] it was 66.2%; in test [5], 25%; in test [6], 81.1%; in test [8], 31.6%. Further, in test [7], the growth is 46.4%.

Take `CN1CCN(Cc2ccc(NC(=O)c3cccc(C#Cc4cnc(N)c5ncccc45)c3F)cc2C(F)(F)F)CC1`: the growth in test [1] is 79.9%; in test [2], 62%; in test [4] it was -49.9% (active); in test [5], -65.1% (active); in test [6], -67.5% (active); in test [8], 67.3%. The growth in test [7] was 1.2% (active).

In the case of `COc1cc(/C=C/C(=O)c2ccc(NC(=O)CSc3nnc(-c4ccc(Cl)cc4)n3-c3ccccc3)cc2)cc(OC)c1OC`, the growth was 47.5% in test [1]; 59.6% in test [2]; 68.2% in test [4]; 20.8% in test [5]; 7.2% (active) in test [6]; 76.2% in test [8]. The growth in test [7] was 67.9%.

`CN(C)c1ccc(/C=C(\C#N)c2nc3ccccc3n2C)cc1`: the growth in test [1] was 40.2%; in test [2], 39.7%; in test [3], -26.2% (active); in test [5], 17.9%; in test [6], 33.2%; in test [8] it was 61.3%. Besides, in test [7], the growth was 26.2%.

With `CCCCCCCCCCCCCC(=S)NCCCC[C@H](NC(=O)OCc1ccccc1)C(=O)Nc1ccccc1`, the growth was 43.5% in test [1]; 107% in test [2]; 51.4% in test [3]; 32.7% in test [4]; 42.4% in test [5]; 25% in test [6]. In addition, in test [7], the growth was 25.9%.

Turning to `O=c1[nH]cnc2nc[nH]c12`, the growth was 111% in test [1]; 105% in test [2]; 105% in test [4]; 95.4% in test [5]; 98.1% in test [6]; 101% in test [8]. In addition, the growth in test [7] is 196%.

In the case of `CCCCNCC(O)c1cc(-c2ccc(C(F)(F)F)cc2)nc(-c2ccc(C(F)(F)F)cc2)c1` (stereo unspecified), the growth in test [1] is -80.3% (active); in test [2], -31.2% (active); in test [4], -82.1% (active); in test [5] it was -84.8% (active); in test [6], -88.5% (active); in test [8] it was -75.8% (active). Further, in test [7], the growth is -89.2% (active).

Regarding `COc1ccc2c(c1)N(CCO)C1=C(C(=O)OC1)C2c1cccc(Br)c1` (stereo unspecified), the growth in test [1] is 72%; in test [2], 15.9%; in test [3], -51% (active); in test [4], 22.5%; in test [5], 16.1%; in test [6], 3.89% (active). In test [7], the growth was -31.2% (active).

For the origin of these results see PubChem BioAssay (NCI).
